# Results published in PubChem BioAssay (Tox21).
# Inconclusive results are not listed. A call without a number means that no potency is given here. Unmarked numbers belong to inactive results. Activity calls are given as the source filed them. Calls come from the whole dose curve; as a rule, active = well fitted cell-killing curve with a large enough effect in the repeat runs; inconclusive = weak or mixed curves, or effect the other way; inactive = flat fitted curve, though single readings scatter.
# Columns and labels:
# [1] = cAMP Responsive Elements (CRE) small molecule antagonists, cell-based qHTS assay: qHTS cell viability counter screen (AID 2060913); note: nearly all actives have a fitted effect of over 40% in size
# Method in brief: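 Steps: cells plated and held 18 hrs at 37 C/5% CO2; compounds and NKH477 (0.25 uM final) added; 3 hrs incubation; reporter substrate read; CellTiter-Glo added to measure cytotoxicity by luminescence.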
# [2] = cAMP Responsive Elements (CRE) small molecule agonists, cell-based qHTS assay: qHTS cell viability counter screen (AID 2060914); note: nearly all actives have a fitted effect of over 50% in size
# Method in brief: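 Cytotoxicity was measured as ATP luminescence (CellTiter-Glo, 30 min at room temperature) in the same wells as the CRE-bla FRET read-out. HEK293T CRE-bla cells had 3 h compound exposure at 37C/5% CO2.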
Compound,Potency [1],Potency [2],"viability change, negative = cytotoxic [1]","activity change, negative = cytotoxicity [2]"
CCCCCCCCCCCO,inactive,inactive,,
C[C@H]1C[C@@H](O)CC(C)(C)C1,inactive,inactive,,
O=C(O)c1ccc(C(=O)O)c(C(=O)O)c1,inactive,inactive,,
CC(C)=CCC/C(C)=C\C#N,inactive,inactive,,
CCc1nccnc1CC,,,0.102% [at 18.9 µM],11.2% [at 18.9 µM]
COCCOc1cc2cc(C(=O)NC3CCN(C(C)C)CC3)n(CC(=O)Nc3ccc(Cl)cn3)c2cn1,inactive,inactive,,
Cc1c(Cl)c(=O)oc2cc(O)ccc12,inactive,inactive,,
CC(C)OC(=O)OCOP(=O)(CO[C@H](C)Cn1cnc2c(N)ncnc21)OCOC(=O)OC(C)C,inactive,inactive,,
CC(C)Cc1ccccc1,inactive,inactive,,
CCCCCCCCCCCCOCCO,inactive,inactive,,
CCC(CC)C(C)CCOC(C)=O (stereo not drawn),inactive,inactive,,
CCO[Si](C)(OCC)OCC,inactive,inactive,,
CCC(C)OC(=O)c1ccc(O)cc1 (stereo not drawn),inactive,inactive,,
O=C(O)[C@@H](O)[C@H](O)[C@H](O)[C@@H](O)C(=O)O,inactive,inactive,,
CC/C=C\C/C=C\C/C=C\CCCCCCCC(=O)OCC,inactive,inactive,,
COCC(O)CO (stereo not drawn),inactive,inactive,,
O=c1[nH]c(=O)c2[nH]c(=O)[nH]c2[nH]1,,,-5.49% [at 8.39 µM],8.03% [at 8.39 µM]
C[C@H]1[C@@H](c2ccccc2)NC(=O)N1C,inactive,inactive,,
C=C(C)C(=O)O[C@H]1C[C@@H]2CC[C@@]1(C)C2(C)C,inactive,inactive,,
